Measurements as given in PubChem BioAssay AID463195 (Sanford-Burnham Center for Chemical Genomics, 2010).
Hit rate of the full screen: of about 330,000 compounds, about 4,600 (1.4%) were called active. Shown is part of a subset that was picked to be rich in actives. Values without a mark were called inactive.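 Rule for the calls: active = inhibition of 40% or more at the single tested concentration; inactive = the rest.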

Assay: wild-type TIM10 yeast growth inhibition – luminescence, uHTS, counter-screen for tim10-1 yeast inhibitor project, primary screen (AID 463195);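 note: wild-type TIM10 isogenic control strain grown at permissive 25 °C; 0% = DMSO yeast wells and 100% = minimal medium wells without yeast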
Conditions: S. cerevisiae TIM10 strain growth, BacTiter-Glo luminescence, 24 h; at 10 µM; hits give high values

Structure (SMILES) | inhibition
COc1ccc(C(=O)Nc2sc(C)c(C)c2CN2CCOCC2)cc1 | 29%
CC(OC(=O)c1cc2ccccc2o1)C(=O)Nc1ccc(N2CCOCC2)cc1 (configuration not stated) | 3.94%
COc1ccccc1Oc1ccc(N2CC(C(=O)OCC(=O)c3ccc(F)cc3)CC2=O)cc1 (configuration not stated) | 19.9%
Cc1ccc2nc(Nc3ncc4c(n3)CC(C)(C)CC4=O)nc(C)c2c1 | 5.07%
O=C(COC(=O)C1CCCO1)Nc1nc(-c2ccc(F)cc2)cs1 (configuration not stated) | 2.65%
COc1ccc(C(CNC(=O)COc2ccc([N+](=O)[O-])cc2)N2CCCCC2)cc1 (configuration not stated) | 8.46%
CCCCn1c(=O)c(CCC(=O)OCC(=O)Nc2ccc(C)c(Cl)c2)nc2ccccc21 | -6.83%
NS(=O)(=O)c1ccc(NC(=S)Nc2ccc(Br)c(Cl)c2)cc1 | 42.9% (active)
Cc1cc(C)cc(NC(=O)C(OC(=O)c2ccc(O)cc2)c2ccccc2)c1 (configuration not stated) | 9.95%
COc1ccc(C(=O)CCC(=O)Nc2ccc(Cl)cc2)cc1 | -25.2%
Cc1onc(NC(=O)c2ccc([N+](=O)[O-])o2)c1Br | 46.6% (active)
C=C(C)COc1ccc(-c2ncncc2-c2ccc(OC)cc2)c(O)c1 | 17.4%
Cc1nn(Cc2ccc(F)cc2)c(C)c1NC(=O)c1cccnc1Cl | -10.4%
CCc1nc2sc(C(=O)O)c(N)c2c2c1CCCC2 | -94.9%
N#C/C(=C\c1ccccc1C(F)(F)F)C(=O)Nc1ccccc1F | 47.5% (active)
CCOC(=O)c1sc2nc(C)nc(Nc3ccc(OC)c(OC)c3)c2c1C | -3.77%
O=C(Nc1ccc2c(c1)CCC2)c1ccc(Br)s1 | 61.4% (active)
Cc1cc(/C=C(/C#N)C(=O)Nc2ccc(Cl)cc2)c(C)n1-c1cccnc1 | -8.09%
O=C(Nc1ccc(F)cc1)c1cc2c(s1)CCCC2 | 14%

Structure (SMILES) | inhibition
COc1ccc(NC(=O)COc2ccc(C(=O)c3ccc(F)cc3)cc2)cc1S(N)(=O)=O | 7.33%
O=C1Nc2ccc([N+](=O)[O-])cc2C1=Nc1cccc(CO)c1 | 8.6%
O=[N+]([O-])c1cccc2ncccc12 | -18%
c1ccc2c(c1)CSc1sccc1C2=C1CCNCC1 | 1.38%
O=C(Nc1ccc(Cl)cc1)OCc1cc(-c2ccccc2)on1 | 6.71%
COc1ccc(NS(=O)(=O)c2ccc(F)cc2F)cn1 | -5.52%
CC(C)NC(=O)N1CCN(c2ccncc2S(=O)(=O)N2CCCCC2)CC1 | -2.83%
COc1ccc(C(C)(C)C)cc1NC(=O)CCN1C(=O)C2CCCCC2C1=O (configuration not stated) | 24.4%
Cc1ccc(SCC(=O)NNC(=O)c2ccc(S(C)(=O)=O)cc2)cc1 | 2.08%
COc1ccc(Nc2nc(N)nc(CSC(=S)N3CCC(C)CC3)n2)cc1 | 44.5% (active)
Oc1ccccc1-c1cc(-c2ccc(Cl)cc2)n[nH]1 | 53.8% (active)
O=C(/C=C/c1cc2c(cc1Br)OCO2)NCc1ccc(Cl)cc1 | -5.07%
Fc1ccc(Cn2nnnc2C(c2cccs2)N2CCCCCC2)cc1 (configuration not stated) | 23.6%
COc1ccc(O)c(C(=O)c2cnc3c(c2)c(-c2ccc(F)cc2)c(C#N)c(=O)n3C)c1 | 40.2% (active)
c1ccc(C2=Nc3cccc4cccc(c34)N2)cc1 | 42.2% (active)
Oc1[nH]c2ccc(Br)cc2c1N=Nc1nn[nH]n1 | 6.35%
COc1cccc(C(C(=O)NC2CCCC2)N(C(=O)c2ccco2)c2cccc(C(C)=O)c2)c1OC (configuration not stated) | 11.8%
O=C(Nc1ccccc1F)c1ccccc1-c1ccc(C(F)(F)F)cc1 | 9.5%
Cc1cc(OCCCC(=O)NCCN2C(=O)S/C(=C\c3cccnc3)C2=O)ccc1Cl | 38.4%

Structure (SMILES) | inhibition
COc1ccc(OCC(=O)Nc2ccc(NC(=O)c3ccco3)c(C)c2)cc1 | -13.8%
COc1ccc(OCc2cc(C(=O)N3CCCC3)no2)c2ccccc12 | -11.8%
N=c1n(Cc2ccc(Cl)cc2)c2ccccc2n1CC(O)c1ccco1 (configuration not stated) | 4.4%
Cc1ccc(C(C[N+](=O)[O-])c2c(C)cc3ccccn23)cc1 (configuration not stated) | 21.6%
CNC(=S)N/N=C/c1cn(Cc2ccc(C)cc2)c2ccccc12 | 51.4% (active)
COc1ccc(CN2CCCC(C(=O)N3CCCCC3)C2)cc1 (configuration not stated) | -13%
CCCC(=O)n1nc(NCc2ccc(OC)cc2)nc1NCc1ccc(OC)cc1 | -4.33%
Cc1ccc2nc(N3CCN(C(=O)c4ccco4)CC3)sc2c1 | -6.8%
Cc1cccc(C)c1NC(=O)CCCSc1nnc(-c2ccco2)n1-c1ccccc1 | 7.48%
Cc1cc(C(=O)NNC(=O)CCC2CCCCC2)c(C)o1 | -5.54%
CCOc1ccccc1NC(=S)NC(=O)CCc1ccccc1 | 11.7%
N#C/C(=C(\O)C(F)(F)F)c1nnc2n1CCCCC2 | -10.3%
O=C(CSc1ccc(-c2ccco2)nn1)Nc1cccc(F)c1 | 6.71%
O=C(CCNC(=O)c1ccc(Br)cc1)NCCCc1ccccc1 | -4.58%
O=C(Cc1ccccc1)NC(=S)Nc1ccc(N2CCCCC2)cc1 | 40.2% (active)
CCOc1ccc(N2C(=O)Nc3ccccc3C2(O)C(=O)NCc2ccco2)cc1 (configuration not stated) | -6.83%
COc1ccc(S(=O)(=O)NC(C)c2ccccc2)cc1C(=O)N1CCCCC1 (configuration not stated) | 13.1%
O=C1CCN(C(=O)Nc2ccccc2)N1 | -12.2%
O=C(OCc1cc2ccccc2[nH]c1=O)c1cccnc1 | -6.32%
